# The list is not random: actives were taken first. Their share in the collection is about 9.3%.
# ELG1 repair inh = inhibitors of ELG1-dependent DNA repair in HEK293T cells; HEK293T ELG1-luciferase reporter, luminescence, 16 h; DNA damage induced by 5-fluorouridine; hit rate 2.3% among 330,000; Potency, µM (titrated, usually from 46.1 µM), hits mostly inhibitors; note: nearly all actives have a fitted effect of over 55% in size
#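 5-Fluorouridine DNA damage + compound/DMSO, 2,000 cells/well, 16 h, 37 °C/5% CO2. ONE-Glo, 30 min RT, luminescence. Readout = decrease in reporter signal.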
# Rab9 prom act = activates the Rab9 promoter; Huh7 Rab9 promoter-luciferase reporter, luminescence, 24 h; Potency, µM (highest dose often 9.22 µM), usual class: activators; hit rate 2.8% among 320,000; note: nearly all actives have a fitted effect of over 60% in size
#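 Rab9 promoter-driven luciferase in stably transfected Huh7 cells; 1500 cells/well rested 2 h, exposed to compound in DMSO for 24 h at 37 °C, 5% CO2. Luminescence read 10 min after adding luciferase reagent at ambient temperature.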
# FLuc counter = inhibits or activates purified firefly luciferase, miR-21 counter-screen; purified FLuc, Km substrates, luminescence inhibition; P08659; Potency, µM (series often up to 57.5 µM), hits mostly inhibitors; hit rate 6.9% among 360,000; note: nearly all actives have a fitted effect of over 55% in size
# Target sequence (P08659 whole entry, looked up): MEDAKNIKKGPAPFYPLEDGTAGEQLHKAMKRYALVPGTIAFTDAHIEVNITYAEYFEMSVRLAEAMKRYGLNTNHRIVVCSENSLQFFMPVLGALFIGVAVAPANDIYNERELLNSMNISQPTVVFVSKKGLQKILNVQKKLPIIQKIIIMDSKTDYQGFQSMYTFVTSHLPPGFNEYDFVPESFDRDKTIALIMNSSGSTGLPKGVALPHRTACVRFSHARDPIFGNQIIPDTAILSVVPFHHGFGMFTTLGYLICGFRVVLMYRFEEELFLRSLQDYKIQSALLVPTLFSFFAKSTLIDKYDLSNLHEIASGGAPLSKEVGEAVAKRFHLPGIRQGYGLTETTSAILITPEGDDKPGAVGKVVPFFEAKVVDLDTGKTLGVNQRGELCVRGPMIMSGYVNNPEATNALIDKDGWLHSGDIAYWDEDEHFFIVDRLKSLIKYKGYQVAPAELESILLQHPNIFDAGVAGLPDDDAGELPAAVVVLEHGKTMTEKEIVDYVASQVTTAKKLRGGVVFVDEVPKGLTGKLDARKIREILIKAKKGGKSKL
#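 Biochemical qHTS of compounds, final roughly 60 µM downward over six points, against 10 nM purified firefly luciferase using Km concentrations of substrates (10 uM D-luciferin, 10 uM ATP) in Tris acetate pH 7.5 buffer; luminescence output.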
# SMN2 splice enh = enhancers of SMN2 splice variant expression; hit rate 2.8% among 210,000; Potency, µM (top dose mostly 46.1 µM), actives largely listed as activators; HEK293 SMN2-luciferase splicing reporter, luminescence, 30-36 h; note: nearly all actives have a fitted effect of over 55% in size
#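 HEK293 cells carry an SMN2 […]–luciferase reporter in which exon 7 inclusion puts luciferase in frame. Cells were plated 10-12 h before compound addition, then incubated 30-36 h at 37C. ONE-Glo luminescence was read; sodium butyrate at 4.5 mM final served as control.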
# NPC1 prom act = activates the NPC1 promoter; Huh7 NPC1 promoter luciferase reporter, 24 h; Potency, µM (series often up to 9.22 µM), usual class: activators; hit rate 2.4% among 320,000; AID 485313; note: nearly all actives have a fitted effect of over 60% in size
#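 Luminescence from an NPC1 promoter-driven luciferase reporter in stably transfected Huh7 cells was measured after 24 h compound treatment at 37 °C, followed by 10 min ambient incubation with luciferase detection reagent.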
# ELG1 genotoxic = inducers of genotoxicity in HEK293T ELG1-luciferase cells; Potency, µM (doses to about 46 µM), most hits filed as activators; hit rate 1.3% among 330,000; AID 504466; HEK293T ELG1-luciferase reporter, luminescence, 16 h; note: nearly all actives have a fitted effect of over 60% in size
#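 Genotoxic stress is detected as increased luminescence from luciferase-tagged ELG1 in HEK293T cells, measured with ONE-Glo after a 16 hr treatment at 37 °C.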
# Hits are given with their value; 0 = inactive; ? = inconclusive; - = not tested or not shown; [ ] = remark or other dose. Calls come from the whole dose curve; as a rule, active = well fitted curve in the direction sought with a large enough effect; inconclusive = small, poorly fitted or top-dose-only effect, or another doubt; inactive = no such curve, though single readings can be large; an effect the other way counts as inactive or inconclusive.
SMILES,ELG1 repair inh,Rab9 prom act,FLuc counter,SMN2 splice enh,NPC1 prom act,ELG1 genotoxic
O=C(Nc1nccs1)c1ccc(Br)s1,?,4µM,15µM,-,?,?
COc1cc2c(cc1OC)CN(Cc1cc(=O)oc3cc(C)c(Cl)cc13)CC2,0,0,0,0,0,0
CC(=O)c1ccc(N2CCN(C(=O)c3cc4ccc5cccnc5c4[nH]3)CC2)cc1,-,-,0,-,-,-
O=C(COc1ccccc1)N1CCN(C(=O)c2ccc([N+](=O)[O-])cc2)CC1,?,3.2µM,9.5µM,-,4µM,?
CN1CCc2c(OCC(=O)N3CCC(Cc4ccccc4)CC3)cccc2C1=O,9.2µM,0,0,0,0,0
COc1ccc(/C=C2\SC(=O)N(CCC(=O)N3CCN(C)CC3)C2=O)cc1,?,0,19µM,-,0,0
CN(C)CCCN(C(=O)c1ccco1)c1nc(-c2ccc(Cl)cc2)cs1,0,0,0,-,0,0
CCOc1ccc(OCC)c(Nc2cc(C)nc3nc(C)nn23)c1,0,0,0,0,0,0
O=C(CCCn1nnc2ccccc2c1=O)N[C@H](C(=O)O)c1ccccc1,?,0,0,-,0,0
Cc1ccc(Nc2cc(C)nc(-c3ccccc3)n2)cc1,?,?,21µM,-,?,?
COc1cccc(C(=O)N/N=C/c2cn[nH]c2-c2ccc(OC)cc2OC)c1,0,0,15µM,0,0,0
CSC(C(=O)c1cc2ccccc2o1)c1ccccc1 (configuration not stated),?,3.2µM,?,-,?,0
COc1ccc(CCNC(=O)c2cc(-c3cc(C)ccc3O)n[nH]2)cc1OC,23µM,0[1.84 µM],0,0,0,0
CC(=O)Nc1ccc(NC(=O)c2ncoc2-c2ccco2)cc1,-,-,19µM,-,-,-
COc1ccc(OC)c(/C=C2\SC(N3CCCCC3)=NC2=O)c1,?,0,19µM,-,0,0
COc1ccc(CCn2c(=N)c(C(=O)NCc3ccco3)cc3c(=O)n4ccccc4nc32)cc1,16µM,0,0,0,0,0
COc1cc(OC)c2c(=O)cc(-c3cccnc3)oc2c1,?,0,?,-,0,?
CC(C)COc1cccc(-c2cc(C(=O)Nc3ccon3)c3ccccc3n2)c1,?,0,?,-,0,0
Cc1ccc(C(=O)Nc2nccc(-c3cccs3)n2)cc1,0,0,13µM,0,0,0
O=C(CCS(=O)(=O)c1ccc(Br)cc1)NCCC1=CCCCC1,?,0,0,-,0,0
CC(C)c1cc(C(=O)Nc2cccc(C(F)(F)F)c2)no1,?,0,15µM,0,0,?
NC(=S)N/N=C/c1ccccc1OC(=O)c1cc2ccccc2oc1=O,?,0,21.3µM,-,0,0
CN(C)/C=C/C(=O)c1ccc(Cl)c([N+](=O)[O-])c1,0,0,0,0,0,0
Cc1ccc(SC(C)C(=O)NC2CC2)cc1 (configuration not stated),0,0,0,-,0,0
COc1ccc(CCC(=O)N2CCc3ccccc32)cc1,?,?,9.53µM,0,?,?
SMILES,ELG1 repair inh,Rab9 prom act,FLuc counter,SMN2 splice enh,NPC1 prom act,ELG1 genotoxic
CC(Sc1nncn1C)C(=O)Nc1nnc(-c2ccccc2)s1 (configuration not stated),?,?,15µM,14µM,?,16µM
COc1ccccc1OCC(=O)OCC(=O)NC1CCCCC1,0,-,-,-,-,0
CCOc1ccc(-c2nn[nH]n2)cc1,?,0,11µM,0,0,0
Cc1cc(C)n(CC(=O)N2CCCC(N3CCN(Cc4ccc5c(c4)OCO5)CC3)C2)n1 (configuration not stated),?,0,0,-,0,0
CCN1CCN(Cc2ccc(NC(=O)c3cc(NC(=O)c4cc(-c5ccc(OC)cc5)n[nH]4)cc(OC)c3)cc2C(F)(F)F)CC1,0,0,13.5µM,-,0,0
CCN(c1ccccc1)c1nc2nonc2nc1NCCO,0,0,0,-,0,0
O=C(NCc1ccc(F)cc1)C1CCCN1C(=O)Nc1ccccc1 (configuration not stated),0,0,0,-,0,0
O=C(NCc1ccccn1)c1ccc(-c2ccccc2)cc1,?,?,12µM,-,?,?
c1cc(-c2noc(CC3CCCCC3)n2)ccn1,?,0,?,-,0,?
S=C(Nc1ccc(Cl)cc1)N1CCCC1,0,0,?,?,0,0
CC(C)OP(=O)(OC(C)C)/C(C=O)=N\Nc1ccc([N+](=O)[O-])cc1,23µM,0,0,-,0,0
O=C(Cc1ccc(F)cc1)Nc1cccc(-c2cn3c(n2)SCC3)c1,16.4µM,0,?,0,0,0
COc1ccc(C(=O)c2sc(NC(C)C)nc2N)cc1OC,?,0,0,0,0,0
O=C(Nc1ccnn1C1CCN(Cc2ccccc2F)CC1)C1CCCC1,0,0,0,-,0,0
COc1ccc(C(=O)NCc2nnc(SCC(=O)N3CCc4ccccc43)n2CCc2ccccc2)cc1,14.6µM,0,0,0,0,0
COc1ccc(NC(=O)CS(=O)(=O)c2cn(CC(=O)N(C(C)C)C(C)C)c3ccccc23)c(OC)c1,?,0,0,-,0,0
Cc1ccc(NC(=O)CSc2nnc(-c3cccs3)o2)cc1S(=O)(=O)N(C)C,?,3.5µM,0,?,?,?
CCc1ccc(C(=O)COC(=O)CNC(=O)c2ccco2)cc1,0,0,?,0,0,0
O=C(c1ccc(F)cc1)N1c2nc(-c3ccco3)nn2C2(CCCCC2)[C@@H]2CCCC[C@@H]21,-,-,0,-,-,-
O=C(NCC1CCCO1)c1csc(Nc2cccc3ccccc23)n1 (configuration not stated),?,0,21µM,-,0,?
CC(C)(C)c1ccc(Oc2ccc(NC(=O)C3CC=CCC3C(=O)O)cc2)cc1 (configuration not stated),0,0,27µM,16µM,0,0
Cc1nc(NC(=O)/C=C/c2ccccc2)sc1C(=O)Nc1ccc(Cl)cc1,0,0,0,0,0,0
CCCc1cc(C(=O)N2CCCC(N3CCN(c4ccc(F)cc4)CC3)C2)no1 (configuration not stated),0,0,0,-,0,0
COCCCNC(=O)/C(C#N)=C/c1c(N2CCN(c3cccc(Cl)c3)CC2)nc2c(C)cccn2c1=O,23µM,0,0,-,0,0
COc1ccc(C(OC(=O)c2ccco2)C(=O)NCc2ccco2)cc1 (configuration not stated),0,0,0,0,0,0
SMILES,ELG1 repair inh,Rab9 prom act,FLuc counter,SMN2 splice enh,NPC1 prom act,ELG1 genotoxic
COc1ccc(CCNC(=S)NC(=O)c2c(-c3ccccc3Cl)noc2C)cc1OC,0,0,0,-,0,0
COc1ccc(NC2=Nc3ccccc3CC2)cc1,?,1.6µM,11µM,13µM,2.8µM,4.5µM
COc1ccc(C(=O)Nn2c(SCC(=O)NCc3ccco3)nc3ccccc3c2=O)cc1,?,0.089µM,0.21µM,?,0.32µM,?
CC(=O)c1ccc(N2CCN(C(=O)c3ccco3)CC2)c(F)c1,?,?,0,2.82µM,?,?
Cc1cc(=O)oc2cc(OCC(=O)NCCCN3CCOCC3)c(Cl)cc12,0,0,0,-,0,0[9.26 µM]
Cc1[nH]n(C(N)=S)c(=O)c1N=Nc1cccc([N+](=O)[O-])c1C,?,2.5µM,8.5µM,-,?,?

# High-throughput results: PubChem, National Center for Advancing Translational Sciences (NCATS)
